The values below come from PubChem BioAssay (NCATS).

Each structure is given as a SMILES string. Results filed as inconclusive are left out. Values without a mark were called inactive. Activity calls are given as the source filed them. The call rests on the fitted dose curve; in most records, active means well fitted inhibition curve with a large enough effect; inconclusive means small, poorly fitted or top-dose-only effect; inactive means flat fitted curve, though single readings scatter.
Potency means the concentration at half of the fitted maximal effect.

Test system in one experiment: not listed separately
Briefly: qHTS profiling for inhibitors of Plasmodium falciparum proliferation (AID 504749). Further: nearly all actives have a fitted effect of over 60% in size.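 On activity, negative = inhibition: 0% = DMSO vehicle and full inhibition = artemisinin control.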 As to conditions: P. falciparum in erythrocytes, SYBR Green DNA, 72 h; at 28.7 µM (top of the series); parasite line A. A digest of the protocol: (§1)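 Infected RBCs, 0.3% parasitemia/2.5% Hct final; cpd 72 h, 37 C, 5% CO2; lysis buffer with saponin/triton/SYBR Green I, o/n RT dark; FI 485/535; norm. to artemisinin (0.29 uM) and DMSO.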
Take `CN(C)CCN(Cc1ccccc1)c1ccccn1`: the activity, negative = inhibition is -2.14%.
The same measure, in the same setting: in the case of `CC[C@@]1(c2ccccc2)NC(=O)N(C)C1=O` it was -2.42%; in that of `CCOc1nc2cccc(C(=O)O)c2n1Cc1ccc(-c2ccccc2-c2nn[nH]n2)cc1`, -6.01%.
Same read-out and setting: in the case of `CC(CN1c2ccccc2Sc2ccccc21)N(C)C` (configuration not stated) it was 8.14%; in that of `Cc1cc(C(C#N)c2ccc(Cl)cc2)c(Cl)cc1NC(=O)c1cc(I)cc(I)c1O` (configuration not stated), 8.49%; in that of `O=S(=O)(O)c1cc(I)c(O)c2ncccc12`, 12%.
Regarding `CCCCOC(=O)c1ccc(O)cc1`, the activity, negative = inhibition was 8.74%.
Same read-out and setting: in the case of `CCOC(CN1CCN(CC(C)C(=O)c2ccccc2)CC1)c1ccccc1` (configuration not stated) it was 2.77%; in that of `CCCCCCCCCCCCCCCC(=O)NCCO`, 5.7%; in that of `Cc1ccc(C(C)C)cc2c(C)ccc1-2`, -17.3%.
Same read-out and setting: in the case of `CCCCN1CCCC[C@H]1C(=O)Nc1c(C)cccc1C` it was 5.7%; in that of `COC(=O)C1=C(C)NC(C)=C(C(=O)OC)C1c1ccccc1[N+](=O)[O-]`, -7.51%; in that of `CN1CCN(C2Cc3ccccc3Sc3ccc(Cl)cc32)CC1` (configuration not stated), -18.4%.
For `[Cl][In]([Cl])[Cl]`, the activity, negative = inhibition is -23.4%.
On the same count and under the same terms, in the case of `Cc1c(Cl)cccc1Nc1ccccc1C(=O)O` it was -2.73%; in that of `CC1=C(CC(=O)O)c2cc(F)ccc2/C1=C\c1ccc(S(C)=O)cc1` (configuration not stated), -3.64%; in that of `O=C1NS(=O)(=O)c2ccccc21`, 2.53%.
With `NC1CCN(c2cccc(Cl)n2)CC1`, the activity, negative = inhibition is 13.3%.

The experiment is the same for the next values; noted with them: P. falciparum in erythrocytes, SYBR Green DNA, 72 h; at 28.7 µM (top of the series); parasite line B.
Turning to `CN(C)CCN(Cc1ccccc1)c1ccccn1`, the activity, negative = inhibition was 9.22%.
The same measure, in the same setting: in the case of `CC[C@@]1(c2ccccc2)NC(=O)N(C)C1=O` it was 13.3%.
The same measure, in the same setting: in the case of `CCCc1c(OCCCCc2nn[nH]n2)ccc(C(C)=O)c1O` it was -24.5%; in that of `CCOc1nc2cccc(C(=O)O)c2n1Cc1ccc(-c2ccccc2-c2nn[nH]n2)cc1`, -13.6%.
For `CC(CN1c2ccccc2Sc2ccccc21)N(C)C` (configuration not stated), the activity, negative = inhibition is -0.843%.
As for `Cc1cc(C(C#N)c2ccc(Cl)cc2)c(Cl)cc1NC(=O)c1cc(I)cc(I)c1O` (configuration not stated), the activity, negative = inhibition was 7.42%.
Consider `O=S(=O)(O)c1cc(I)c(O)c2ncccc12`, for which the activity, negative = inhibition is -2.06%.
Still for that read-out and setting: in the case of `CCCCOC(=O)c1ccc(O)cc1` it was 8.94%; in that of `CCOC(CN1CCN(CC(C)C(=O)c2ccccc2)CC1)c1ccccc1` (configuration not stated), 3.94%; in that of `CCCCCCCCCCCCCCCC(=O)NCCO`, 4.77%.
Same read-out and setting: in the case of `Cc1ccc(C(C)C)cc2c(C)ccc1-2` it was -20.9%.
Same read-out and setting: in the case of `CCCCN1CCCC[C@H]1C(=O)Nc1c(C)cccc1C` it was 17.3%; in that of `OCc1cc(C(O)CNCCCCCCOCCCCc2ccccc2)ccc1O` (configuration not stated), -10.7%.
`COC(=O)C1=C(C)NC(C)=C(C(=O)OC)C1c1ccccc1[N+](=O)[O-]`: the activity, negative = inhibition was -24%.
The same measure, in the same setting: in the case of `CN1CCN(C2Cc3ccccc3Sc3ccc(Cl)cc32)CC1` (configuration not stated) it was -6.83%.
Same read-out and setting: in the case of `[Cl][In]([Cl])[Cl]` it was -19.4%; in that of `Cc1c(Cl)cccc1Nc1ccccc1C(=O)O`, 8.76%.
The same measure, in the same setting: in the case of `CC1=C(CC(=O)O)c2cc(F)ccc2/C1=C\c1ccc(S(C)=O)cc1` (configuration not stated) it was -4.38%; in that of `CC(C)(C)NCC(O)COc1ccc(NC(=O)NC2CCCCC2)cc1` (configuration not stated), 2.44%.
Regarding `NC1CCN(c2cccc(Cl)n2)CC1`, the activity, negative = inhibition is 5.51%.

Staying with this experiment, now noted: P. falciparum in erythrocytes, SYBR Green DNA, 72 h; parasite line A.
On to `NC(=O)N/N=C/c1ccc([N+](=O)[O-])o1`, for which the Potency is 12.6 µM (active).
On the same count and under the same terms, in the case of `Cc1ccc2nc(N)[nH]c(=O)c2c1Sc1ccncc1` it was 7.94 µM (active).
Still for that read-out and setting: in the case of `CNC(=O)Oc1ccc2c(c1)[C@]1(C)CCN(C)[C@@H]1N2C` it was 1.58 µM (active).

Still in this experiment, the particulars now being: P. falciparum in erythrocytes, SYBR Green DNA, 72 h; parasite line B.
For `Cc1cc(N)c2ccccc2[n+]1CCCCCCCCCC[n+]1c(C)cc(N)c2ccccc21`, the Potency is 14.1 µM (active).
Take `Cc1ccc2nc(N)[nH]c(=O)c2c1Sc1ccncc1`: the Potency was 11.2 µM (active).
On the same count and under the same terms, in the case of `CNC(=O)Oc1ccc2c(c1)[C@]1(C)CCN(C)[C@@H]1N2C` it was 2 µM (active).

The test system of the next experiment is 3D7. The description is as above. As to conditions: P. falciparum in erythrocytes, SYBR Green DNA, 72 h; series mostly up to 28.7 µM; activity, negative = inhibition: at the top concentration. A digest of the protocol:
as §1
Consider `CN(C)CCN(Cc1ccccc1)c1ccccn1`, for which the “activity, negative = inhibition” value was -2.15%.
Still for that read-out and setting: in the case of `CC[C@@]1(c2ccccc2)NC(=O)N(C)C1=O` it was 0.283%; in that of `CCCc1c(OCCCCc2nn[nH]n2)ccc(C(C)=O)c1O`, -12.3%; in that of `CCOc1nc2cccc(C(=O)O)c2n1Cc1ccc(-c2ccccc2-c2nn[nH]n2)cc1`, -14.8%.
Same read-out and setting: in the case of `CC(CN1c2ccccc2Sc2ccccc21)N(C)C` (configuration not stated) it was 3.3%.
Take `COCCOC(=O)C1=C(C)NC(C)=C(C(=O)OC/C=C/c2ccccc2)C1c1cccc([N+](=O)[O-])c1` (configuration not stated): the Potency was 12.6 µM (active).
For `Cc1cc(C(C#N)c2ccc(Cl)cc2)c(Cl)cc1NC(=O)c1cc(I)cc(I)c1O` (configuration not stated), the “activity, negative = inhibition” value was -11.6%.
Still for that read-out and setting: in the case of `O=S(=O)(O)c1cc(I)c(O)c2ncccc12` it was 3.18%.
On the same count and under the same terms, in the case of `CCCCOC(=O)c1ccc(O)cc1` it was -2.49%; in that of `CCOC(CN1CCN(CC(C)C(=O)c2ccccc2)CC1)c1ccccc1` (configuration not stated), 3.34%.
Regarding `NC(=O)N/N=C/c1ccc([N+](=O)[O-])o1`, the Potency is 8.91 µM (active).
In the case of `Nc1ccc(S(=O)(=O)Nc2ccc(Cl)nn2)cc1`, the “activity, negative = inhibition” value was 1.72% [at 12.8 µM].
Same read-out and setting: in the case of `CCCCCCCCCCCCCCCC(=O)NCCO` it was 2.37%.
On the same count and under the same terms, in the case of `Cc1ccc(C(C)C)cc2c(C)ccc1-2` it was 0.244%.
The same measure, in the same setting: in the case of `CCCCN1CCCC[C@H]1C(=O)Nc1c(C)cccc1C` it was 14.9%; in that of `OCc1cc(C(O)CNCCCCCCOCCCCc2ccccc2)ccc1O` (configuration not stated), -19.7%.
`COC(=O)C1=C(C)NC(C)=C(C(=O)OC)C1c1ccccc1[N+](=O)[O-]`: the “activity, negative = inhibition” value is -16.4%.
Same read-out and setting: in the case of `C[C@]12C[C@H](O)[C@H]3[C@@H](CCC4=CC(=O)CC[C@@]43C)[C@@H]1CC[C@@H]2C(=O)CO` it was -1.23%; in that of `CN1CCN(C2Cc3ccccc3Sc3ccc(Cl)cc32)CC1` (configuration not stated), -22%.
Same read-out and setting: in the case of `Cc1c(Cl)cccc1Nc1ccccc1C(=O)O` it was -9.31%.
With `Cc1cc(N)c2ccccc2[n+]1CCCCCCCCCC[n+]1c(C)cc(N)c2ccccc21`, the Potency is 0.708 µM (active).
As for `CC1=C(CC(=O)O)c2cc(F)ccc2/C1=C\c1ccc(S(C)=O)cc1` (configuration not stated), the “activity, negative = inhibition” value was -11.7%.
On the same count and under the same terms, in the case of `CC(C)(C)NCC(O)COc1ccc(NC(=O)NC2CCCCC2)cc1` (configuration not stated) it was -2.29%; in that of `O=C1NS(=O)(=O)c2ccccc21`, -2.75%; in that of `NC1CCN(c2cccc(Cl)n2)CC1`, -0.566%.
The same measure, in the same setting: in the case of `CNCCCC1c2ccccc2C=Cc2ccccc21` it was 0.164% [at 12.8 µM].
Regarding `CC(C)(C)C(=O)C(Oc1ccc(Cl)cc1)n1ccnc1` (configuration not stated), the Potency was 10 µM (active).
Regarding `CNC(=O)Oc1ccc2c(c1)[C@]1(C)CCN(C)[C@@H]1N2C`, the Potency was 3.55 µM (active).
